Most compounds without a hit are left out; they make up all but 6.3% or so of the library.
tim10-1 inh: tim10-1 yeast growth inhibition. S. cerevisiae tim10-1 ts strain growth, BacTiter-Glo, 24 h. inhibition, % at 20 µM. 2.2% of 330,000 active. AID 463190;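 active = inhibition of at least 40%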;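 also: mutant grown at 25 °C; 0% = DMSO wells with yeast and 100% = wells holding no yeast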
TIM10 inh: TIM10 yeast growth inhibition. S. cerevisiae TIM10 strain growth, BacTiter-Glo luminescence, 24 h. inhibition, % at 10 µM. 1.4% of 330,000 active. AID 463195;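 active = inhibition of 40% or more at the single tested concentration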;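 also: wild-type TIM10 isogenic control strain grown at permissive 25 °C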
MPTP block: inhibitors of mitochondrial permeability transition pore; AID 602449; 1.4% of 360,000 active; isolated mouse mitochondria, Ca2+ swelling absorbance, 30 min; inhibition, % at 10 µM;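 active = inhibition of 50% or more, scaled per plate between neutral and stimulator controls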;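 also: 0% = DMSO wells given calcium and 100% = 1 mM EGTA wells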
Mdm2 MdmX PPI: disrupts the human Mdm2-MdmX interaction; 3% of 330,000 active; SaOS-2 split-luciferase Mdm2/MdmX complementation, luminescence; inhibition, % at 8 µM;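 active = inhibition of at least 50% at 8 µM in the primary screen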
tim23-1 inh: tim23-1 yeast growth inhibition; 1.3% of 330,000 active; S. cerevisiae tim23-1 growth, BacTiter-Glo luminescence, 24 h; inhibition, % at 20 µM;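 active = growth inhibition of the mutant yeast at or above 50%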;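 also: temperature-sensitive mutant grown at 25 °C; plate controls were DMSO-treated mutant yeast for no effect and medium wells lacking yeast for full effect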
tim10-1 confirm: confirmation of tim10-1 mutant yeast growth inhibitors; shares compounds with tim10-1 inh; S. cerevisiae tim10-1 ts strain growth, BacTiter-Glo, 24 h; inhibition, % at 20 µM; 56% of 7,400 active; AID 463213;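 active = inhibition of yeast growth at or above a set limit in either of two repeat tests at 20 µM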;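 also: tim10-1 mutant grown at permissive 25 °C to find synthetic lethal compounds; 0% = DMSO yeast wells and 100% = medium wells without yeast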
TIM10 conf: TIM10 yeast growth inhibition, confirmed | 63% of 4,600 active | S. cerevisiae tim10 strain growth, BacTiter-Glo luminescence, 24 h | inhibition, % at 10 µM | AID 463215 | shares compounds with TIM10 inh;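 active = inhibition of yeast growth at or above a set limit in either of two replicates at 10 µM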;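 also: this counterscreen used the strain with wild-type TIM10; 0% = yeast with DMSO and 100% = medium wells lacking yeast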
tim23-1 conf: confirmation of tim23-1 mutant yeast growth inhibitors | shares compounds with tim23-1 inh | S. cerevisiae tim23-1 growth, BacTiter-Glo luminescence, 24 h | inhibition, % at 20 µM | 83% of 4,400 active;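 active = inhibition above about 39% in either of two replicate wells at 20 µM, limit read from the data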;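 also: temperature-sensitive tim23-1 mutant grown at 25 °C; 0% = DMSO wells with yeast and 100% = medium wells without yeast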
* = called active by the depositor; x = no result given.

SMILES | tim10-1 inh | TIM10 inh | MPTP block | Mdm2 MdmX PPI | tim23-1 inh | tim10-1 confirm | TIM10 conf | tim23-1 conf
CCCn1c(=S)[nH]c2cc(C(=O)N3CCN(c4ccc(F)cc4)CC3)ccc2c1=O | x | x | 0 | x | x | x | x | x
CC1=NN(C(N)=S)C(=O)C1N=Nc1ccc(C)cc1C (stereo unspecified) | 4 | 9 | x | -117 | -8 | x | x | x
COC(=O)c1cc(=O)n(-c2ccc(F)cc2)c(=Nc2ccc(F)cc2)s1 | 56* | 54* | 2 | 42 | 67* | 57* | 55* | 44*
NNC(=O)c1nc(-c2ccccc2)cc(-c2ccccc2)n1 | 42* | 20 | 0 | 4 | 63* | 10 | x | 67*
C=C(C)CSc1nnc2n(C)c(=O)c3c4c(sc3n12)CCC4 | 46* | 26 | 4 | 11 | 53* | 28 | x | 54*
COCCN1C[C@@H](CO)O[C@@H](n2cnc3c(N(C)C(C)C)ncnc32)C1 | x | x | -1 | x | x | x | x | x
Nc1nonc1C(=O)NCCN=Cc1ccccc1O | 5 | 4 | 9 | 7 | 9 | x | x | x
O=C(Oc1cccc2c(O)cccc12)c1ccccc1 | 47* | -5 | 2 | 35 | 79* | 16 | x | 50*
COc1ccc(-n2cccc2C=O)cc1 | -4 | -5 | -2 | 9 | -5 | x | x | x
CNC(=O)c1cccc(NC(=O)c2cc(-c3ccccc3)nc3c2cnn3C(C)C)c1 | 23 | 15 | 2 | 38 | 30 | x | x | x
O=C(Oc1ccc(Br)cc1C(=O)/C=C/c1ccccc1F)c1ccco1 | 41* | 70* | 7 | 23 | 60* | 40* | 62* | 43*
CC(C)(C)c1cc(-c2csc(Nc3ccccc3)[n+]2Cc2ccc(C(=O)O)cc2)cc(C(C)(C)C)c1O | 46* | 38 | 19 | 14 | 54* | 57* | x | 53*
O=[N+]([O-])c1ccc(Nc2ccccc2)c2nonc12 | 49* | 45* | 6 | 0 | 60* | 37* | 39* | 67*
CCOc1cccc(NC(=O)/C(C#N)=C/c2cccnc2)c1 | 52* | 42* | -1 | 5 | 79* | 55* | 56* | 77*
Cc1cccc2c1NC(=O)/C2=C\C(=O)c1cccs1 | 83* | 82* | -4 | 33 | 81* | 87* | 88* | 77*
O=C(CCSc1ccc(Br)cc1)c1ccc(O)cc1 | 50* | 17 | 7 | 27 | 62* | 49* | x | 74*
COc1ccc(-c2cc(C(=O)N3CCN(c4ncccn4)CC3)c3ccccc3n2)c(OC)c1 | 66* | 59* | 0 | 13 | 51* | 52* | 7 | 13
COc1ccc(-c2cc(C(=O)N3CCCCCC3)c3ccccc3n2)c(OC)c1 | 42* | 22 | -2 | 13 | 54* | 22 | x | 48*
COc1ccc(OC)c(-c2csc(NC(=O)CN3C(=O)C4CCCCC4C3=O)n2)c1 (stereo unspecified) | 16 | 7 | 0 | -2 | 13 | x | x | x
CCCCOc1cccc(-c2nnc(N)s2)c1 | 53* | 29 | 2 | 17 | 52* | 36* | x | 50*
CCCCCc1nc2c(=O)n(C)c3ccccc3c2o1 | 23 | 21 | 0 | -5 | 22 | x | x | x
CCOC(=O)C1CCCN(C(=O)c2ccc3c(c2)OCO3)C1 (stereo unspecified) | 9 | 0 | 0 | 16 | 6 | x | x | x
Cc1ccc(OCCSc2nc3ccccc3n2CCC(=O)O)c(C(C)C)c1 | x | x | 0 | x | x | x | x | x
Cc1cccc(NC(=S)NNC(=O)c2csc(C)c2)c1 | 11 | 7 | 0 | -66 | 18 | x | x | x
Fc1ccc(CN2CCN(c3ncnc4scc(-c5ccccc5)c34)CC2)cc1 | 36 | 26 | -2 | 28 | 47 | x | x | x
SMILES | tim10-1 inh | TIM10 inh | MPTP block | Mdm2 MdmX PPI | tim23-1 inh | tim10-1 confirm | TIM10 conf | tim23-1 conf
CC(=O)N(C(C)=O)c1ncnc2c1c(-c1ccc(Cl)cc1)nn2C(C)(C)C | 18 | 21 | 2 | 40 | 49 | x | x | x
COc1ccc(NS(=O)(=O)c2cc(NC(=O)C3CC3)ccc2N2CCCCC2)cc1 | 20 | 18 | 0 | 22 | 42 | x | x | x
O=C(/C=C/c1ccccc1)Nc1ncn[nH]1 | 49* | 53* | -1 | 25 | 41 | 56* | 48* | x
CCc1ccc(NC2=CC(=O)CC(c3ccco3)C2)cc1 (stereo unspecified) | 42* | 41* | 0 | 16 | 37 | 26 | 16 | x
CCOC(=O)C(C)Oc1cccc2c(=O)n(CC(=O)Nc3ccc4c(c3)OCCO4)ccc12 (stereo unspecified) | -10 | -20 | 0 | 48 | -12 | x | x | x
COc1ccc(-c2cc(C(=O)N3CCN(c4ccccc4F)CC3)c3ccccc3n2)c(OC)c1 | 54* | 39 | -2 | 41 | 57* | 58* | x | 58*
N#C/C(C(=O)N1CCCCC1)=C1/N=C(N)c2ccccc21 | 2 | 4 | -1 | 21 | 14 | x | x | x
COc1ccccc1Cc1c(-c2cccc(Br)c2)nc2c(C)cc(Br)cn12 | x | x | -2 | x | x | x | x | x
Cc1noc(/C=C/c2ccccn2)c1[N+](=O)[O-] | 53* | 51* | 1 | 6 | 62* | 62* | 58* | 54*
COc1ccc(C(=O)C[n+]2cn(C(F)F)c3ccccc32)c(F)c1 | 53* | 63* | -1 | -3 | 58* | 50* | 31* | 43*
COc1cccc(CNC(=O)[C@@H]2CCCN2C(=O)[C@H]2CCCCN2C(=O)c2ccccc2C)c1 | x | x | -1 | x | x | x | x | x
COc1ccc(/C(N)=N/OC(=O)CCc2ccccc2)cc1OC | 9 | 18 | -2 | -21 | -1 | x | x | x
Cc1cccc(N2CCN(C(=S)NCc3ccco3)CC2)c1C | 55* | 20 | 5 | 1 | 53* | 48* | x | 43*
CCOC(=O)C(=Cc1ccc(F)cc1)C(=O)OCC | 53* | 43* | x | 45 | 55* | 46* | 48* | 60*
O=C(Nc1ccc(Cl)cc1)ON=C1CCCC1 | 43* | 82* | 4 | 4 | 64* | 28 | -21 | 41*
Cc1ccc(CNc2oc(-c3cccs3)nc2C#N)cc1 | 44* | 18 | 3 | 18 | 52* | 26 | x | 46*
CC1=C(C(=O)N2CCCCCC2)CC(CC(=O)NCCCCc2ccccc2)C(=O)N1CCC1=CCCCC1 (stereo unspecified) | x | x | -2 | x | x | x | x | x
COc1ccc(NC(=O)c2ccco2)cc1NC(=O)c1ccc(Br)o1 | 44* | 76* | 0 | 5 | 55* | 23 | 61* | 74*
C/C(=N\Nc1nc2c(s1)CCCC2)c1ccc(Cl)cc1 | 61* | 50* | 0 | 7 | 58* | 47* | 24 | 63*
NNc1nc(-c2ccccc2)cc(-c2ccccc2)n1 | 43* | 49* | 2 | 45 | 55* | 48* | 11 | 56*
O=C(NCC1CCCO1)c1ccccc1NS(=O)(=O)c1ccc(Br)s1 (stereo unspecified) | x | x | 0 | x | x | x | x | x
CCC(C(=O)NCc1ccccc1)n1c(-c2cccs2)nc2ccccc21 (stereo unspecified) | x | x | 0 | x | x | x | x | x
